Consider 66 compounds from PubChem BioAssay AID833 (The Scripps Research Institute Molecular Screening Center, 2007).

The structures appear in SMILES notation. Among all 16,000 compounds or so, about 80 (0.5%) were called active. This excerpt belongs to a sample that is enriched for actives. Values without a mark were called inactive. No stated cut-off is given here; in the data, active means activation above about 15%; inactive means the rest.

Chain of Galanin receptor type 2 (Rattus norvegicus) (O08726 whole entry, looked up): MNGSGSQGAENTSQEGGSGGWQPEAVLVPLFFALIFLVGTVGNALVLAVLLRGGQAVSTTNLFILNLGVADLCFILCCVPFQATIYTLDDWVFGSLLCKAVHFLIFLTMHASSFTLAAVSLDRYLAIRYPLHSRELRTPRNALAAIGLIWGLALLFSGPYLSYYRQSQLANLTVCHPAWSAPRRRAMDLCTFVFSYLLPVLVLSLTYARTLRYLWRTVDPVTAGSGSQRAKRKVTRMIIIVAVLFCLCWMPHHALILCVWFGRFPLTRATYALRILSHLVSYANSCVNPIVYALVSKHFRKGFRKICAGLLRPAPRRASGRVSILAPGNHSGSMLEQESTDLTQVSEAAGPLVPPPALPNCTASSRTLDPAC

The assay has as its target Galanin receptor type 2 (Rattus norvegicus) (UniProt O08726). The assay can be described thus: agonists of rat galanin receptor 2 (GALR2) (AID 833). The conditions noted are these: cell-based GALR2 agonist screen; at 10 µM; stronger effect = higher value.
With `CC1(C)CC(=O)C=C(N2CCOCC2)C1`, the activation is -5.82%. As to `O=C(Nc1ccc(C(F)(F)F)cn1)c1ccc(Oc2cc(Cl)cc(Cl)c2)o1`, the activation was -5.62%. To `O=C(O)c1ccccc1N/C=C/[N+](=O)[O-]` belongs -3.26%; to `COC(=O)c1cc(OC)c(OC)cc1NS(=O)(=O)c1ccsc1C(=O)OC`, -7.2%; to `CCOC(=O)c1cc(Sc2ccccc2N)cc(C(=O)OCC)n1`, -3.83%.

With `N/C(=N\OC(=O)c1ccc([N+](=O)[O-])o1)c1ccc(OCc2ccc(Cl)cc2)c(Cl)c1`, the activation was -4.76%. In the case of `c1ccc(CN2CCN(Cn3nnc4ccccc43)CC2)cc1`, the activation was -4.65%.

With `Cc1c(NC(=S)Nc2ccccc2)c(=O)n(-c2ccccc2)n1C`, the activation was -1.67%. Regarding `COC(=O)c1ccc(/C=C2\C(=O)Nc3ccccc32)n1-c1ccc(F)cc1`, the activation was 2.14%. Regarding `CCOC(=O)Cn1cc(Cl)ccc1=O`, the activation is -2.49%. Turning to `O=C(NC1Cc2ccccc2C1)c1nnc(-c2ccccc2)o1`, the activation is -5.35%. With `COC(=O)c1ccsc1NC(C)=O`, the activation was -5.28%.

For `Cn1cccc1-c1n[nH]c(=S)n1-c1ccc(Cl)cc1Cl`, the activation was -4.04%. Consider `NS(=O)(=O)c1cc(C(F)(F)F)cc(C(F)(F)F)c1`, for which the activation was -4.46%. The same measure for `CCOC(=O)C/C(N)=C(\C#N)C(=O)OCC`: -2.73%. To `N/N=c1/nc2sccn2c2ncccc12` belongs -4.92%. Regarding `O=[N+]([O-])c1ccc(-c2ccc(I)cc2)cc1`, the activation was -5.42%. With `CCOc1c(N2CCCCC2)c(=O)c1=O`, the activation was 24.1% (active). With `Cc1c(CC(=O)Oc2ccc([N+](=O)[O-])cc2)sc2ccc(Cl)cc12`, the activation is -2.58%. With `CSc1n[nH]c(=O)n1-c1cccc(C(F)(F)F)c1`, the activation was -7.62%. On to `O=S(=O)(O)c1ncccn1`, for which the activation is -6.4%. With `Cc1ccc(NC(=O)c2ccccc2NC(=O)c2ccccc2)cc1`, the activation is -2.58%. As to `CS(=O)(=O)c1csc(C(=O)NCc2cccnc2)c1Cl`, the activation is -6.55%. Regarding `CS/C(=N\S(=O)(=O)c1ccccc1)NNc1ccccc1`, the activation was -3.17%.

As to `COC(=O)C1=C(c2ccccc2)C(c2ccccc2)=C(C(=O)OC)C1=O`, the activation was -1.25%. As to `N#CC(C#N)=CNc1c(F)cccc1Cl`, the activation is -9.67%. For the compound `COc1cc(NC(=O)c2ncc(C(F)(F)F)cc2Cl)c(C(=O)O)cc1OC`, the activation is -7.07%.

Consider `O=C1C2C3C=CC(O3)C2C(=O)N1OCc1ccc(OC(F)(F)F)cc1` (stereo unspecified), for which the activation was -2.8%.

Take `COC(=O)c1noc(C)c1-c1ccnn1C(=O)c1ccc(Cl)cc1`: the activation was -1.59%.

Turning to `COC(=O)c1cc(OC)c(OC)cc1NC(=O)c1ccccc1C(=O)O`, the activation was 0.04%. As for `COc1cccc(/C=C2\SC(=S)C(N)C2=O)c1OC` (stereo unspecified), the activation was -1.21%. With `CSc1sc(C(=O)Nc2cccc(C(F)(F)F)c2)cc1S(=O)(=O)C(C)C`, the activation is -6.93%. Turning to `COC(=O)c1sccc1S(=O)(=O)Nc1ccccc1Sc1ncnc2c(C)csc12`, the activation was -5.48%. The same measure for `Cc1nn2c(=O)c3c4c(sc3nc2[nH]c1=O)CCCC4`: 0.66%; for `CSC(=CC(=O)c1cccs1)SC`: -10.2%; for `CN([C@H]1CCN2CCc3ccccc3C2C1)S(C)(=O)=O` (stereo partly specified): -4.21%. Consider `Cc1c(S(=O)(=O)N2CCOCC2)ccc(Cl)c1F`, for which the activation was -9.66%. As to `Cc1ccc(S(=O)(=O)NNC(=O)c2ccccc2N)cc1`, the activation was -6.6%. Turning to `COC(=O)c1sc(S(C)=O)c(-c2ccon2)c1C` (stereo unspecified), the activation is -6.07%. Take `COC(=O)c1ccc(S(=O)(=O)NNC(=O)c2cn3cc(C(F)(F)F)cc(Cl)c3n2)n1C`: the activation was -7.71%. Turning to `Cc1cc(-c2nc(C(=O)NN3CCCCC3)cs2)no1`, the activation is -7.49%. For the compound `CCOC(=O)C(=CNc1ccc2n[nH]nc2c1)C(=O)OCC`, the activation is -1.04%. `Cc1csc(/N=C/N(C)C)c1C#N`: the activation was -4.03%. Turning to `CNC(=S)NNC(=O)c1cc(C)on1`, the activation was -5.05%. Consider `O=C(Cn1nnc(N2CCOCC2)n1)N/N=C/c1ccc(-c2cccc([N+](=O)[O-])c2)o1`, for which the activation is -7.32%. With `COc1ccc(/C=N/N2CCC(=O)Nc3ccccc32)c(OC)c1`, the activation was -4.04%. As for `O=C(CN1C(=O)/C(=C/c2ccccc2Cl)N=C1c1ccccc1)c1ccccc1`, the activation was 15.2% (active). For `N#CC(c1cc2ccccc2cn1)c1ccc2c(c1[N+](=O)[O-])C(=O)c1ccccc1C2=O` (stereo unspecified), the activation was -8.33%. Regarding `Cc1cc(C)nc(N/C=C(\C#N)S(=O)(=O)c2ccc(Cl)cc2)n1`, the activation is -7.71%. In the case of `CCOC(=O)c1c(NC(=S)NC)sc2c1CCCC2`, the activation was -0.11%. Turning to `O=S(=O)(Cc1nnc(-c2cc(Cl)cc(Cl)c2)o1)c1ccc(Cl)cc1`, the activation was -1.76%.

`N/C(=N\S(=O)(=O)c1ccc(Cl)cc1)N1CCOCC1`: the activation is -1.28%. For the compound `CN(C)/C=C/C(=O)c1cc(C(C)(C)C)cc(C(C)(C)C)c1O`, the activation is -4.8%. Consider `CCOC(=O)NC(=S)NC12CC3CC(CC(C3)C1)C2`, for which the activation was -2.11%.

In the case of `c1csc(-c2ccc(-c3ccon3)s2)c1`, the activation was -4.74%. As to `O=C(Nc1ccc(OC(F)F)cc1)Nc1coc(-c2ccccc2)c1`, the activation was -4.63%. To `CCOC(=O)c1cc(CC)sc1NC(=O)c1cccnc1Oc1ccccc1` belongs -8.18%. To `N/C(CC(=O)Nc1ccc(F)c(Cl)c1)=N\O` belongs -6.66%; to `COc1ccc2c(c1)CCCC2=Nc1ccccc1C(F)(F)F`, -6.48%; to `N#Cc1nc(-c2ccccc2)c(-c2ccccc2)nc1C#N`, 3.73%. For the compound `NNC(=O)c1csc(COc2ccc(C3SCCS3)cc2)n1`, the activation is -7.31%. With `Cc1onc(-c2ccccc2)c1CNS(=O)(=O)c1ccc2c(c1)OCCN2C`, the activation was -3.66%.

`CS(=O)(=O)Nc1ccc(/C(N)=N/OC(=O)c2cccs2)cc1`: the activation was -5.51%. For `c1ccc2c(-c3csc(-c4ccc5c(c4)OCCO5)n3)csc2c1`, the activation is -9.38%.

As for `CO/N=C1\C(=O)N(C)c2ccccc21`, the activation was -3.65%. As for `O=C(O)CC(CC(=O)Nc1cc(C(F)(F)F)ccc1N1CCOCC1)c1ccccc1` (stereo unspecified), the activation is -5.13%.
